In PubChem BioAssay (NCI) one finds growth data, which are given here for nine molecules.

Some test systems named below: HCT-15 colon; HT29 colon; U251 CNS; PC-3 prostate; SK-MEL-5 melanoma; UACC-62 melanoma; LOX IMVI melanoma; SK-MEL-28 melanoma; SK-MEL-2 melanoma; EKVX NSCLC; UO-31 renal; TK-10 renal; ACHN renal; CAKI-1 renal; A498 renal; CCRF-CEM leukemia; MOLT-4 leukemia; SNB-19 CNS; SN12C renal.
Assay in all cases: NCI-60 one-dose screen, 48 h (100 = growth as untreated, 0 = no growth, -100 = all killed)
Conditions in all cases: 10 µM unless noted

Structures are written as SMILES. About 83,000 compounds went through this panel and 20% of them were active in at least one assay; those are over-represented in the sample as a whole.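 Plates (96-well) were seeded with cells, treated with compound at one concentration, and incubated for 48 hours before percent growth was determined.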 Unmarked numbers belong to inactive results. Calls of active or inactive are those of the source. The calls were made as follows: active = growth percent below 10; inactive = the rest.

For the molecule `COc1cc(/C=C2\C(=O)N(c3c(Cl)cccc3Cl)c3ccccc32)cc(OC)c1O`, the growth in the assay with HCT-15 colon was 30.7%; in the assay with HT29 colon it was 22.6%; with U251 CNS it was 22.4%; in the assay on PC-3 prostate it was 15.2%; with SK-MEL-5 melanoma, 32.3%; in the assay with UACC-62 melanoma, 47.5%. For the same molecule, the growth in the assay on LOX IMVI melanoma is 2.06% (active); in the assay on SK-MEL-28 melanoma, 58.8%; in the assay with SK-MEL-2 melanoma it was 36%; in the assay on EKVX NSCLC it was 79.8%; in the assay on UO-31 renal, 31.7%; in the assay with TK-10 renal it was 48.2%. Also, the growth in the assay with ACHN renal is 40.5%; with CAKI-1 renal, 7.23% (active); with A498 renal it was 102%; in the assay with CCRF-CEM leukemia, 17.6%; in the assay with MOLT-4 leukemia it was 0.985% (active).
As for `N#Cc1c(O)c2c(c(O)c1C#N)C(=O)c1ccccc1C2=O`, the growth is 26.9% in the assay on HCT-15 colon; 0.694% (active) in the assay with HT29 colon; 70.8% in the assay on SNB-19 CNS; 3.42% (active) in the assay on U251 CNS; 14.3% in the assay with PC-3 prostate; -73.1% (active) in the assay with SK-MEL-5 melanoma. Moreover, the growth is -17.3% (active) with UACC-62 melanoma; 5.91% (active) in the assay with SK-MEL-28 melanoma; 87.3% with EKVX NSCLC; 0.389% (active) with SN12C renal; 68.3% in the assay with UO-31 renal; 87.5% in the assay on TK-10 renal. Also, the growth in the assay with ACHN renal is 56.2%; in the assay on CAKI-1 renal, 85.7%; in the assay on A498 renal, 81.9%; with CCRF-CEM leukemia, 24.4%; in the assay with MOLT-4 leukemia it was 8.65% (active).
Regarding `COc1ccc(C2SC(C)C(=O)N2CCc2cccs2)cc1OC` (stereo unspecified), the growth is 87.8% in the assay on HCT-15 colon; 91.6% in the assay on HT29 colon; 86.9% in the assay with SNB-19 CNS; 65.7% in the assay with PC-3 prostate; 49.4% in the assay with SK-MEL-5 melanoma; 73.5% with UACC-62 melanoma. Moreover, the growth in the assay on LOX IMVI melanoma is 81.9%; in the assay with SK-MEL-28 melanoma, 108%; in the assay with SK-MEL-2 melanoma it was 93%; in the assay on EKVX NSCLC, 66.4%; with SN12C renal, 90.1%; with UO-31 renal, 79.2%. The growth in the assay with TK-10 renal was 113%; in the assay with ACHN renal, 80.1%; with CAKI-1 renal it was 73.2%; with A498 renal, 81.9%; in the assay on CCRF-CEM leukemia, 75.9%; with MOLT-4 leukemia it was 64.7%.
In the case of `COc1ccccc1/C=C/C(=O)/C=C/c1ccccc1O`, the growth in the assay on HCT-15 colon is -17.7% (active); with HT29 colon, -41.8% (active); with SNB-19 CNS, 31.8%; in the assay on U251 CNS, -78.9% (active); in the assay with SK-MEL-5 melanoma it was 63.7%; in the assay with UACC-62 melanoma it was -58.9% (active). The growth was -67.7% (active) with LOX IMVI melanoma; -86.9% (active) with SK-MEL-28 melanoma; 72.5% in the assay on SK-MEL-2 melanoma; 46.2% with EKVX NSCLC; -83.4% (active) in the assay with UO-31 renal; -0.117% (active) with TK-10 renal. For the same molecule, the growth with ACHN renal was -81.1% (active); with CAKI-1 renal, -62.5% (active); in the assay on A498 renal, 108%; with CCRF-CEM leukemia, -44.1% (active); with MOLT-4 leukemia, -26.3% (active).
For the molecule `CCN(CC)c1ccc(/C=C(\C#N)c2cc3ccccc3[nH]2)cc1`, the growth in the assay on HCT-15 colon was 29.7%; with HT29 colon it was 13.7%; in the assay on SNB-19 CNS it was 72.9%; in the assay on U251 CNS, 41.7%; with PC-3 prostate, 77%; in the assay on SK-MEL-5 melanoma it was 52.1%. Besides, the growth is 64% in the assay with UACC-62 melanoma; 29.7% with LOX IMVI melanoma; 67.1% in the assay with SK-MEL-28 melanoma; 43.3% with SK-MEL-2 melanoma; 71.5% with EKVX NSCLC; 69.4% in the assay with SN12C renal. The growth in the assay with UO-31 renal is 81.1%; with ACHN renal, 70.7%; in the assay on CAKI-1 renal it was 41.6%; in the assay on A498 renal, 52.7%; in the assay on MOLT-4 leukemia, 37.8%.
As for `Cc1nc2ccc(Cl)cc2n1C`, the growth was 113% in the assay on HCT-15 colon; 98.8% with HT29 colon; 99.5% with SNB-19 CNS; 99.7% with U251 CNS; 101% in the assay on PC-3 prostate; 99.6% in the assay with SK-MEL-5 melanoma. Further, the growth with UACC-62 melanoma is 106%; with LOX IMVI melanoma, 108%; with SK-MEL-28 melanoma, 117%; in the assay on SK-MEL-2 melanoma, 101%; in the assay with UO-31 renal it was 102%; in the assay on TK-10 renal it was 97.2%. In addition, the growth in the assay on ACHN renal is 102%; in the assay on CAKI-1 renal, 101%; with A498 renal it was 95.5%; with CCRF-CEM leukemia it was 94.6%; in the assay on MOLT-4 leukemia, 97.7%.
As for `O=C(CCCCCCC(=O)Nc1ccc2c(c1)/C(=C/c1ccc[nH]1)C(=O)N2)NO`, the growth was 41.5% with HCT-15 colon; 8.62% (active) with HT29 colon; 16.3% in the assay on SNB-19 CNS; -9.13% (active) in the assay with U251 CNS; -75% (active) in the assay with SK-MEL-5 melanoma; -69.8% (active) in the assay with LOX IMVI melanoma. Further, the growth in the assay on SK-MEL-28 melanoma was 14.6%; in the assay with SK-MEL-2 melanoma it was 37%; with SN12C renal it was 12.2%; with UO-31 renal, 6.77% (active); with TK-10 renal it was 5.62% (active); in the assay with ACHN renal, 4.49% (active). The growth is 2.67% (active) in the assay on CAKI-1 renal, -59.3% (active) with A498 renal, 6.86% (active) with CCRF-CEM leukemia and 4.16% (active) with MOLT-4 leukemia.
Turning to `CCOC(=O)n1cc(C2=C(c3cn(C)c4ccccc34)COC2=O)c2ccccc21`, the growth is 12.2% in the assay with HCT-15 colon; 9.6% (active) with HT29 colon; 30.5% in the assay with SNB-19 CNS; 14.9% in the assay on U251 CNS; 28.3% with PC-3 prostate; -7.08% (active) with SK-MEL-5 melanoma. The growth in the assay with UACC-62 melanoma was 26.1%; with LOX IMVI melanoma, 18.7%; with SK-MEL-28 melanoma, 47.7%; in the assay with SK-MEL-2 melanoma it was 57.8%; in the assay on EKVX NSCLC, 45.2%; in the assay on SN12C renal, 23.9%. Besides, the growth is 34.8% in the assay on UO-31 renal; 26.6% in the assay on ACHN renal; 13.2% with CAKI-1 renal; -14.3% (active) in the assay with A498 renal; 16.8% in the assay on CCRF-CEM leukemia; 18.3% with MOLT-4 leukemia.
Turning to `ONc1nc(NO)c2[nH]cnc2n1`, the growth with HCT-15 colon is 89.9%; in the assay on HT29 colon, 109%; in the assay with PC-3 prostate, 69.2%; with SK-MEL-5 melanoma, 102%; in the assay on LOX IMVI melanoma, 26%; with SK-MEL-28 melanoma it was 91%. Further, the growth in the assay with SK-MEL-2 melanoma was 96%; in the assay with SN12C renal, 80.7%; in the assay with UO-31 renal, 52.6%; with ACHN renal it was 60.9%; in the assay on CAKI-1 renal it was 64.1%; in the assay on A498 renal, 78.7%. Further, the growth in the assay with CCRF-CEM leukemia was 12.7%; with MOLT-4 leukemia it was 9.57% (active).
